The nature of assay [1]: liver-stage malaria parasite growth inhibition, primary screen, cell-based, HepG2, luciferase luminescence, HepG2 viability (AID 624349).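 Also: 100% = mean of DMSO negative control wells on the same plate.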 Conditions: P. berghei liver stage in HepG2, luciferase luminescence, concentration not given here; parasite load remaining: stronger effect = lower value; viability: measured here: HepG2 viability without parasites.
The subject of assay [2] is Hepatitis C virus NS3 helicase. Put plainly: HCV NS3 helicase inhibitors, primary screen, biochemical, fluorescence polarization, LOPAC1280 library (AID 687035; in the data active = inhibition above about 37%). Conditions: Purified HCV NS3 helicase, Cy5-dT15 ssDNA binding fluorescence polarization; stronger effect = higher value; concentration not given here.
A short description of assay [3]: Cy5 fluorescence quenching or enhancement artefacts, artefact control for HCV NS3 helicase inhibitor project, biochemical, LOPAC1280 (AID 687037; call rule not given here). The settings on record: Cy5-DNA-NS3h complex fluorescence interference counterscreen.
The nature of assay [4]: stimulators of nuclear beta-catenin in C2C12, primary screen, imaging, WNT3A-conditioned medium, mouse C2C12, NPC library (AID 1117326; in the data active = nuclear beta-catenin stimulation mostly above about 4.2%, no sharp cut-off; inactive = mostly below about 10%). The settings on record: stronger effect = higher value.
Assay [5] in a line: stimulators of insulin release from INS-1E, primary screen, cell-based, 5 mM glucose, NPC library (AID 1117329;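 active = compound raises insulin release from rat beta cells at 5 mM glucose, no numeric limit stated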). Conditions: rat INS-1E insulin secretion, at 10 µM, stronger effect = higher value.
Assay [6] can be described thus: growth inhibition of GSK3B-pretreated HCT116 cells – cell-based, CellTiter-Glo, 0.2 to 20 µM (AID 1117336;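 active = compounds lowering colon cancer cell viability after pretreatment blocking the GSK3B kinase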). The settings on record: HCT116 viability after GSK3B inhibitor, at 20 µM, stronger effect = higher value. A general note: In ATP-based viability assays light output follows the ATP content of the culture.
A short description of assay [7]: inhibition of endothelial tube formation, primary screen, imaging, VEGF stimulated, CD31 staining, tube area, NPC library (AID 1117340;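 active = compound that reduces growth-factor-driven endothelial tube area in a mixed cell culture, no cutoff stated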). The settings on record: VEGF-stimulated ADSC/ECFC co-culture, at 10 µM, stronger effect = higher value.
A short description of assay [8]: glucagon-like peptide 1 release enhancers, primary assay, NCI-H716 cell line, NPC library (AID 1117341;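 active = compound raises GLP1 secretion from the human gut endocrine cells, with no numeric limit stated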). The settings on record: NCI-H716 cells, at 10 µM, stronger effect = higher value.
Assay [9] in a line: HCT116 colon cancer cell growth inhibition, primary screen, CellTiter-Glo luminescence, NPC library (AID 1117342;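 active = compounds that lower survival of HCT116 colon cancer cells in the luminescence readout, no numeric limit stated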). The settings on record: at 20 µM (top of the series).
Assay [10] can be described thus: CellTiter-Glo luminescent readout of SW480 viability loss, NPC library primary (AID 1117343;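 active = compounds that lower viability of the colon cancer cells in the luminescence readout, with no numeric limit stated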). Conditions: CellTiter-Glo luminescence; at 20 µM (top of the series).
Assay [11] is described as follows: decreased DLD-1 cellular survival, CellTiter-Glo luminescent readout, NPC compound collection, primary HTS (AID 1117346;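 active = compounds that lower survival of DLD-1 colon cancer cells in the luminescence readout, no cutoff given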). The settings on record: DLD-1 viability, CellTiter-Glo luminescence; at 20 µM (top of the series).
Assay [12] has as its target 6-phosphogluconate dehydrogenase, decarboxylating (Homo sapiens) (UniProt P52209). Put plainly: 6PGD enzyme inhibitors, primary screen, biochemical, human, recombinant enzyme, NADPH absorbance (AID 1159550;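 active = at least 20% inhibition of 6-phosphogluconate dehydrogenase activity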). The settings on record: recombinant 6PGD, NADPH absorbance 341 nm; at 10 µM; stronger effect = higher value.

Each structure is given as a SMILES string. Values joined by “and” are separate entries in the source; they are usually repeats but may differ in a detail not shown here. Equal entries are not always repeated. Active and inactive are the calls of the source. Rule as the data show it, unless noted: active = parasite load remaining mostly below about 12% (no sharp cut-off); inactive = mostly above about 10%.

A word on the viability: it is a per cent measure of how many cells are alive, often set against a control. Broadly, the inhibition is the change of the read-out against control, counted positive when it falls.

6-phosphogluconate dehydrogenase, decarboxylating (Homo sapiens), sequence (P52209 whole entry, looked up): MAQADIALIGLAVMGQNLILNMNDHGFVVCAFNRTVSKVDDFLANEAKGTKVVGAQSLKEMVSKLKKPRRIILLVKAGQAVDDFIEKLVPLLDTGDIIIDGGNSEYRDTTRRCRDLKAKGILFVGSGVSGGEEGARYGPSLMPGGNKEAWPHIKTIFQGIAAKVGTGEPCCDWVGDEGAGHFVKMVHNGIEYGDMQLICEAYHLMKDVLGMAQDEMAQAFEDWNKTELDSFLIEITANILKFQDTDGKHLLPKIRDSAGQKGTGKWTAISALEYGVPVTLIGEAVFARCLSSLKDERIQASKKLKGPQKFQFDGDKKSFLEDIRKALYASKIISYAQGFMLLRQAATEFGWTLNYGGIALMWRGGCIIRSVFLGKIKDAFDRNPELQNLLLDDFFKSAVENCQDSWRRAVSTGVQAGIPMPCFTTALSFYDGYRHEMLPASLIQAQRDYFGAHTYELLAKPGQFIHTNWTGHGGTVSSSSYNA

Turning to `CN(C)CCOC(=O)COc1ccc(Cl)cc1`, the parasite load remaining in assay [1] is 72.9% (inactive) and 143% (inactive). Moreover, the viability in assay [1] is 96.7% and 93.9%. Also, the inhibition in assay [2] was 0% (inactive); in [12] it was 17.7% (inactive). The fluorescence ratio (interference) in assay [3] was 1 (inactive). Besides, the nuclear beta-catenin stimulation was -0.6% (inactive) in [4] (at 10 µM) and 1% in assay [4] (stimulation, at 2 µM). Further, in assay [5], the insulin secretion stimulation is 1.2% (inactive). Besides, the viability decrease in assay [6] was -0.8% (inactive). Also, in assay [7], the tube area decrease is -34.4% (inactive). For the same compound, in assay [8], the GLP1 secretion stimulation was 1.2% (inactive). For the same compound, in [9], the inhibition of viability is 7.1% (inactive). Moreover, the viability decrease (inhibition) was -16% (inactive) in assay [10] and -7.4% (inactive) in assay [11].

Consider `C[C@](N)(Cc1ccc(O)cc1)C(=O)O`, for which the values for the inhibition in [2] and in [12] were -1% (inactive) and -7.56% (inactive), respectively. Moreover, the fluorescence ratio (interference) in assay [3] is 0.9 (inactive). In addition, the nuclear beta-catenin stimulation in assay [4] (at 10 µM) is -0.2% (inactive); in assay [4] (stimulation, at 2 µM) it was 4.5%. The insulin secretion stimulation in assay [5] was -0.1% (inactive). Also, the viability decrease in [6] is 0.3% (inactive). Besides, in [7], the tube area decrease is -8.2% (inactive). In assay [8], the GLP1 secretion stimulation was 1.3% (inactive). Besides, the inhibition of viability in assay [9] is -15.1% (inactive). Further, the viability decrease (inhibition) in [10] is 42.1% (inactive); in assay [11], -1.1% (inactive).

On to `C[C@]12CC[C@@H]3c4ccc(O)cc4CC[C@H]3[C@@H]1CCC2=O`, for which, in assay [1], the parasite load remaining was 74.7% (inactive) and 24.8% (inactive). For the same compound, the viability in assay [1] is 91.5% and 73.5%. The values for the inhibition in [2] and in [12] were -4% (inactive) and -17.4% (inactive), respectively. The fluorescence ratio (interference) in assay [3] was 1 (inactive). Also, the nuclear beta-catenin stimulation in [4] (at 10 µM) was 2.2% (inactive); in assay [4] (stimulation, at 2 µM), -0.2%. The insulin secretion stimulation in assay [5] was -1.5% (inactive). Moreover, the viability decrease in [6] was -6% (inactive). The tube area decrease in [7] was 21.8% (inactive). In addition, in assay [8], the GLP1 secretion stimulation is -1.2% (inactive). For the same compound, in assay [9], the inhibition of viability is -35.2% (inactive). For the same compound, the viability decrease (inhibition) is 32.8% (inactive) in [10] and -3.45% (inactive) in assay [11].

For the compound `C#CCN(C)Cc1ccccc1`, the parasite load remaining in assay [1] is 33.9% (inactive) and 101% (inactive) and 59.8% (inactive). Further, in assay [1], the viability is 48.5% and 89.5% and 94.1%. In addition, the inhibition in [2] was -3% (inactive); in assay [12], 0.126% (inactive). Further, the fluorescence ratio (interference) in assay [3] was 1 (inactive). In addition, the nuclear beta-catenin stimulation was 2.1% (inactive) in assay [4] (at 10 µM) and 3.2% in assay [4] (stimulation, at 2 µM). Besides, in [5], the insulin secretion stimulation is 4.5% (inactive). Also, in assay [6], the viability decrease was 23.6% (inactive). The tube area decrease in assay [7] is 3.1% (inactive). In assay [8], the GLP1 secretion stimulation was 2.3% (inactive). Also, the inhibition of viability in assay [9] is 2.23% (inactive). The values for the viability decrease (inhibition) in assay [10] and in assay [11] were -22.7% (inactive) and 2.6% (inactive), respectively.
